Compound activity as filed in PubChem BioAssay.
Rows were chosen to be rich in hits. Some 3% of all compounds tested hit in one or more screens of this group.
Mcl1 Noxa PPI: disrupts binding of human Mcl-1 to Noxa peptide. hit rate 1.5% among 220,000. AID 1022. TR-FRET Mcl-1/Noxa peptide binding, 2 h. inhibition, % at 21.7 µM;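 active means compounds that cut the protein-peptide binding signal by more than 50% relative to plate controls in a single-dose test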;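 further: His-tagged Mcl-1 with rhodamine Noxa BH3 peptide and terbium anti-His antibody; 0% = Mcl-1 plus Noxa peptide wells and 100% = peptide-only wells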
Target sequence (Q07820 whole entry, looked up): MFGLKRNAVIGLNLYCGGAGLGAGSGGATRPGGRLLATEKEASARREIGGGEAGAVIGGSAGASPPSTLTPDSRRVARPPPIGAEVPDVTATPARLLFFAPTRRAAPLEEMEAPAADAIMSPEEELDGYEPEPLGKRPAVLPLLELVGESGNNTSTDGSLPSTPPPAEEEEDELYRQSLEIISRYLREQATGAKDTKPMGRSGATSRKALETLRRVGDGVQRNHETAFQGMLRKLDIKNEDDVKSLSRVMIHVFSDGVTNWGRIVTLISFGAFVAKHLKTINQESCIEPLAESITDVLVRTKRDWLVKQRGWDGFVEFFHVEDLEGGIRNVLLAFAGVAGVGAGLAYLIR
14-3-3 Bad inh: disrupts binding of bovine 14-3-3 zeta to phospho-Bad peptide; inhibition, % at 21.7 µM; P63103; TR-FRET 14-3-3zeta/Dy647-pBad peptide displacement, 1 h; AID 781; hit rate 0.71% among 220,000;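 active means inhibition above about 70%, limit read from the data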;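 further: 0% = full 14-3-3 plus peptide FRET controls and 100% = background without 14-3-3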
Target sequence (P63103 whole entry, looked up): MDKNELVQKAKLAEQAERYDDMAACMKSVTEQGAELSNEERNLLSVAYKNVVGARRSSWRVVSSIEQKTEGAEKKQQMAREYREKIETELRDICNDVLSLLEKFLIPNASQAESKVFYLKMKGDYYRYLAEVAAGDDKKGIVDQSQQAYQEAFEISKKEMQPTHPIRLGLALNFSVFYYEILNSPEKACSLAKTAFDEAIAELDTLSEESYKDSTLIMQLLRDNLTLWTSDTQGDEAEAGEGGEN
Arbovirus inh: arbovirus infection inhibition; arbovirus infection cell-based antiviral screen; inhibition, % at 10 µM; hit rate 0.37% among 200,000; AID 1251; in the data active means inhibition above about 30%
Bim-Mcl-1: disrupts Bim peptide binding to human Mcl-1. hit rate 0.1% among 190,000. inhibition, % at 10 µM. Bead-based flow cytometry, Bim peptide-Mcl-1 binding. Q07820; in the data active means inhibition above about 40%;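 further: 0% = no compound tracer wells and 100% = peptide blocker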
Mcl1-Bid inh: disrupts binding of human Mcl-1 to Bid peptide; Q07820; TR-FRET Mcl-1/Bid-Dy647 peptide binding, 1536-well; inhibition, % at 21.7 µM; hit rate 0.97% among 220,000; AID 1021;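 active means compounds that cut the binding signal by more than half at the single screening dose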;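 further: His-tagged Mcl-1 with europium anti-His antibody binding Bid BH3 peptide; 0% = Mcl-1 plus peptide wells and 100% = peptide-only wells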
* = called active by the depositor; nt = not tested or not shown.

SMILES	Mcl1 Noxa PPI	14-3-3 Bad inh	Arbovirus inh	Bim-Mcl-1	Mcl1-Bid inh
Cc1ccc(C(=O)CC(=O)c2cccc(F)c2)c(O)c1	8	-4	-12	-1	0
N=C1C(c2ccccc2)=C(O)CN1CCO	-28	-17	5	-3	-37
C#Cc1ccc(C(=O)Nc2cc(C(N)=O)ccc2N2CCOCC2)cc1	51*	-3	2	2	-6
COc1cc(/C(C)=N/NC(=O)Cc2c(C)[nH][nH]c2=O)ccc1O	28	-9	-11	-5	-50
Cc1nnc(SCC(=O)N2N=C(c3ccc(Cl)cc3)CC2c2ccco2)[nH]c1=O (centres undefined)	53*	-11	11	4	-64
O=C(CSc1n[nH]c(=O)[nH]c1=O)Nc1ccc2c(c1)C(=O)c1ccccc1C2=O	101*	46	nt	nt	61*
COc1ccc(-c2csc(Nc3ccccc3)n2)cc1	83*	-8	-8	-1	-16
CCCc1cc(=O)c2c(O)ccc(OC)c2o1	-7	-13	nt	nt	-13
COc1cc2c(cc1OC)C(c1ccccc1F)OC(=O)C2 (centres undefined)	10	-5	-7	96*	-8
CCOC(=O)CSc1nc2ccsc2c(=O)n1C1CCN(C(=O)OCC)CC1	9	-8	0	-2	-21
COCCNC(=S)NNC(=O)c1ccc(-n2cnnn2)cc1	-1	-6	9	-2	-44
COc1ccc(/C=C2\SC(=O)NC2=S)cc1OC	64*	5	0	23	-63
Cc1ccc(C(=O)NC(=S)Nc2ccc(NC(=O)c3cccs3)cc2)cc1[N+](=O)[O-]	42	15	-24	-6	52*
CN(C)/C=C/C(=O)c1ccc(-n2cccc2)cc1	12	-8	-5	-2	-34
Cc1c2c(c(C)n1C)C(C(=O)NC1CCCCC1)N(Cc1ccccc1)C2=O (centres undefined)	-6	-3	1	0	-55
COc1cc(/C=N/NC(=O)Cc2csc(N3CCOCC3)n2)cc(OC)c1O	58*	2	7	3	11
CCc1ccccc1NC(=O)N1CCC(NC(=O)C(Cc2ccccc2)NC(C)=O)CC1 (centres undefined)	15	-8	9	-2	-10
COc1ccc(C/C(=N\O)c2ccc(OC)cc2)cc1	-2	-8	2	-3	0
O=C(CSc1nc2ccc(Cl)cc2[nH]1)c1cccs1	2	4	nt	nt	-16
COc1cc(NC(=O)c2cccs2)c(C(=O)OCC(=O)NCc2ccco2)cc1OC	63*	7	7	-3	28
O=C(O[C@@H]1Cc2c(O)cc(O)cc2O[C@@H]1c1cc(O)c(O)c(O)c1)c1cc(O)c(O)c(O)c1	95*	69	-8	0	1
COC(=O)c1cccc(OCC(O)Cn2ccnc2)c1 (centres undefined)	9	-3	0	-1	91*
CCCOc1ccc(C(=O)Nc2ccc(S(=O)(=O)Nc3cc(C)nc(C)n3)cc2)cc1	6	-7	nt	nt	-11
Cc1ccnc2ccc(SC(F)(F)F)cc12	-1	-4	3	2	-18
Cc1c(N=C2SCC(=O)N2/N=C\c2ccc(Br)cc2)c(=O)n(-c2ccccc2)n1C	7	1	-6	-5	-6
SMILES	Mcl1 Noxa PPI	14-3-3 Bad inh	Arbovirus inh	Bim-Mcl-1	Mcl1-Bid inh
O=c1c2ccccc2nc(SCc2ccncc2)n1CC1CCCO1 (centres undefined)	8	-8	-8	-3	-3
O=S(=O)(Nc1cc(Sc2cccc3cccnc23)c(O)c2ccccc12)c1ccccc1	68*	9	-45	2	-13
C=CCOC(=O)c1sc(NC(=O)c2ccc(OC)cc2)nc1C	-84	-1	-30	0	3
c1ccc(OCCCCN2CCOCC2)cc1	-11	13	-2	0	-54
O=C(CSCC(=O)N1CCCCC1)OCC(=O)c1c[nH]c2ccccc12	9	-11	75*	3	-33
O=C(CCc1nnc(C2(c3ccc(Cl)cc3)CCC2)o1)NCCCn1cccn1	1	-5	10	-3	-7
Cc1ccc(-c2cc(C(F)(F)F)c(C#N)c(=O)[nH]2)cc1	10	4	54*	-4	-6
Cc1ccc(C23CC4CC(CC(C(=O)N5CCOCC5)(C4)C2)C3)cc1	22	-4	16	-3	58*
[O-][n+]1c2c(nn1-c1ccccc1)/C(=N/O)CCC2	5	-5	2	3	-22
O=C(CNC(=O)c1ccccc1Br)N/N=C/c1ccccc1O	2	-9	-29	-1	-10
COc1ccc(N=Cc2cc(Cc3ccccc3Cl)cc([N+](=O)[O-])c2O)cc1OC	61*	22	15	-1	-1
CCOc1cc(C(=O)Nc2ccc(F)cc2)cc(Br)c1OC	2	-8	-1	-7	-10
Cc1nnc(NC(=O)CSc2nnc(NC(=O)C(C)(C)C)s2)s1	-11	-4	-3	1	-47
CCn1c(SCc2nc3sc(C(=O)O)c(C)c3c(=O)[nH]2)nc2ccccc21	77*	54	30	2	11
COc1ccccc1C(CC(=O)Nc1ccc(C)c(C)c1)c1ccc(OC(C)C)cc1 (centres undefined)	55*	4	-7	-2	-11
O=C(Cn1[nH]c(=O)c2ccccc2c1=O)OCC(=O)N1CCc2ccccc2C1	3	-9	1	0	83*
Cc1cccnc1Nc1nc(-c2ccc(O)c(O)c2)cs1	69*	2	-14	-9	-10
CC(=O)C1=C(C)NC2=C(C(=O)c3ccccc32)C1c1ccccc1 (centres undefined)	12	-31	-3	-2	-17
O=C(CCc1ccccc1)NNC(=O)C12CC3CC(CC(C3)C1)C2	-11	-11	-1	-2	-19
Cc1ccc(S(=O)(=O)NCCOc2nc(N(C)C)nc(N(C)C)n2)cc1	-4	11	nt	nt	-17
COc1ccc(S(=O)(=O)N2CCOCC2)cc1NC(=O)COC(=O)C1COc2ccccc2O1 (centres undefined)	12	-5	5	-5	-16
CC1CCN(C(c2ccc(N(C)C)cc2)c2nnnn2C(C)(C)C)CC1 (centres undefined)	78*	-2	9	0	0
O=C(COc1ccc2c(c1)CCC2)N1CCc2ccccc21	49	1	-9	2	90*
COc1ccc(NC(C)C(=O)Nc2ccc(C#N)cc2)cc1Cl (centres undefined)	92*	-1	16	0	89*
CCCCCNC(=O)c1ccc2c(=O)[nH]c3c(C(=O)NCC4CCCO4)sc(=S)n3c2c1 (centres undefined)	52*	1	-2	4	-39
CC(C)S(=O)(=O)c1csc(NC(=O)Nc2cc(Cl)ccc2Cl)c1Cl	19	-3	nt	nt	11
Cc1cc(N=Cc2c(O)ccc3ccccc23)no1	30	14	3	-2	-15
CCC(C)(C)n1nnnc1C(c1ccc(C)cc1)N1CCSCC1 (centres undefined)	-15	9	-2	-6	-5
